According to PubChem BioAssay AID652040 (Broad Institute, 2013):
Entries with a potency or affinity are not part of this list. Calls of active or inactive are those of the source.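 How the source made its calls: active means falling luciferase signal whose fitted half-maximal concentration is at most twice the top tested dose; inconclusive means flat inhibition between 30 and 70% or a poor curve fit; inactive means the rest.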

Experiment: off-target signal loss in HeLa-CEM21 co-culture – HeLa F-luc CTL cells, cherry-picked, counter-screen for HIV-1 Env fusion inhibitor project, dose response (AID 652040);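 further: 0% = median of neutral control wells and -100% = doxycycline 40 µg/mL wells; more negative values mean stronger loss of luciferase signal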
Details: HeLa-F-luc CTL cells with CEM21, firefly luciferase counterscreen; series mostly up to 35 µM; activity change, negative = inhibition: at the top concentration

SMILES	activity change, negative = inhibition
O=S(=O)(NC1CC1)c1ccc(S(=O)(=O)N2CCCc3ccccc32)cc1	9.61% (inactive)
c1ccc2c(c1)OCC(CNc1ncnc3nc[nH]c13)O2 (stereo not given)	-6.38% (inactive)
COc1ccc(OCC(=O)Nc2ccccc2N2CCCCC2)cc1	-18.9% (inactive)
C[C@@H]1CN([C@H](C)CO)S(=O)(=O)c2ccc(C#Cc3cccc(F)c3)cc2O[C@@H]1CN(C)C(=O)CN1CCOCC1	40% (inactive)
O=C(c1ccc(Cl)s1)N1CCN(c2nc3ccccc3s2)CC1	-15.1% (inactive)
COc1ccc(CCCC(=O)NCCc2ccccc2)c(C)c1	23.1% (inactive)
CN1CC(c2ccccc2)C2(SC(=S)N(Cc3ccco3)C2=O)C12C(=O)Nc1ccccc12 (stereo not given)	-58.3% (inactive)
COC(=O)[C@]12CCCCC=C1N(Cc1ccco1)C(=O)[C@H](CC(=O)NCCc1ccccc1OC)C2	52.6% (inactive)
O=C(NNC(=O)C(c1ccccc1)c1ccccc1)c1ccccn1	49.4% (inactive)
CCC12CN(S(=O)(=O)c3ccc(C)cc3)CC(CC)(CN(S(=O)(=O)c3ccc(C)cc3)C1)C2=O	0.57% (inactive)
C=C(C)CN(CC)c1nc(N)c2c(N)nc3c(c2c1C#N)CC(=O)N3C12CC3CC(CC(C3)C1)C2	-8.52% (inactive)
CCCCNC(=O)C[C@H]1C[C@@]2(C(=O)OC)C(=C[C@H](C(C)(C)C)O[C@@H]2C)N(Cc2ccc3c(c2)OCO3)C1=O	10.7% (inactive)
CC1CCCCN1S(=O)(=O)c1ccc(C(=O)Nc2nnc(-c3cccs3)o2)cc1 (stereo not given)	-5.3% (inactive)
Cc1ccc(-n2nnnc2SCn2nnc3ccccc3c2=O)c(C)c1	6.64% (inactive)
COc1ccccc1OCC(=O)c1[nH]c(C)c(C(C)=O)c1C	-10% (inactive)
